# Source: PubChem BioAssay
# An excerpt weighted towards active compounds, which were near 7.5% of everything screened.
# ELG1 genotoxic = genotoxicity induction in ELG1-luciferase HEK293T cells; Potency, µM (doses to about 46 µM), for the others: top-dose activity change, positive = activation, actives largely listed as activators; HEK293T ELG1-luciferase reporter, luminescence, 16 h; 1.3% of 330,000 active; also: % of control where 0% means no effect; nearly all actives have a fitted effect of over 60% in size
#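 Genotoxicity was scored as increased ELG1-luciferase reporter signal, measured by ONE-Glo luminescence (30 min, room temperature). Compound or vehicle exposure of the HEK293T reporter cells lasted 16 hr at 37°C.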
# FLuc counter = counter-screen for miR-21 project: firefly luciferase inhibitors or activators. purified FLuc, Km substrates, luminescence inhibition. P08659. AID 588342. Potency, µM (series often up to 57.5 µM), inactives show at the highest dose activity change, negative = inhibition, most hits filed as inhibitors. 6.9% of 360,000 active;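 also: plate controls were vehicle for no effect and reference inhibitor for full effect; nearly all actives have a fitted effect of over 55% in size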
# Target sequence (P08659 whole entry, looked up): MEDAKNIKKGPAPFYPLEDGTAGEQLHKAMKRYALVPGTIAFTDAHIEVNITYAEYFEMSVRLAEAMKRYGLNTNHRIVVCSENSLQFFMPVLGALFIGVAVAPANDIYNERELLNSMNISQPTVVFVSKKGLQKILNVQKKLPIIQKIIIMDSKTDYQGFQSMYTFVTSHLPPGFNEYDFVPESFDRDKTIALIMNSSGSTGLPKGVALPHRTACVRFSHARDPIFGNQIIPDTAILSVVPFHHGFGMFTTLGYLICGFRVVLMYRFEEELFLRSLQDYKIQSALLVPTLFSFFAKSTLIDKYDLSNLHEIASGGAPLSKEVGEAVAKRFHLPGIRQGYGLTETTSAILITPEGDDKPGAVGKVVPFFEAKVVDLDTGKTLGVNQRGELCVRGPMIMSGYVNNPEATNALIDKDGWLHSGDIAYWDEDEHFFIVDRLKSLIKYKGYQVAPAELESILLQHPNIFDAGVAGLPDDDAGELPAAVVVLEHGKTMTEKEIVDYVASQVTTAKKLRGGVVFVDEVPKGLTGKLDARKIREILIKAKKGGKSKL
#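 Biochemical qHTS of compounds, final roughly 60 µM downward over six points, against 10 nM purified firefly luciferase using Km concentrations of substrates (10 uM D-luciferin, 10 uM ATP) in Tris acetate pH 7.5 buffer; luminescence output.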
# Rab9 prom act = activators of Rab9 promoter; Potency, µM (titrated, usually from 9.22 µM), for inactives: top-dose activation, negative = inhibition, most hits filed as activators; 2.8% of 320,000 active; AID 485297; Huh7 Rab9 promoter-luciferase reporter, luminescence, 24 h; also: % of control where 0% means no effect; nearly all actives have a fitted effect of over 60% in size
#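 Huh7 cells stably carrying Rab9 promoter–luciferase reporter, plated 1500 cells/well, compound added after 2 h and incubated 24 h at 37 °C; luciferase luminescence then read after 10 min with detection reagent.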
# NPC1 promoter act = NPC1 promoter activation; Huh7 NPC1 promoter luciferase reporter, 24 h; Potency, µM (highest dose often 9.22 µM), without a hit: at the highest dose activation, hits mostly activators; 2.4% of 320,000 active; also: % of control where 0% means no effect; nearly all actives have a fitted effect of over 60% in size
#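 Stably transfected Huh7 (NPC1 promoter→luciferase), 1500 cells/well in Opti-MEM + 10% FBS, 2 h settle, then compound 24 h at 37 °C. Luminescence after 10 min with Amplite reagent.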
# SMN2 splice enh = SMN2 splice variant enhancement; Potency, µM (series often up to 46.1 µM), for the others: at the highest dose activity change, positive = activation, usual class: activators; HEK293 SMN2-luciferase splicing reporter, luminescence, 30-36 h; 2.8% of 210,000 active; also: % of control where 0% means no effect; nearly all actives have a fitted effect of over 55% in size
#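 qHTS luciferase splicing reporter: luminescence rises when SMN2 exon 7 is included in transfected HEK293 cells. Compound exposure lasted 30-36 h at 37C, with 4.5 mM final sodium butyrate as control, followed by a ONE-Glo read.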
# The depositor's hits bear a star; ? = inconclusive; . = not tested or not shown; [ ] = dose if it differs, or a comment. Calls follow the shape of the dose curve; as a rule, active = well fitted curve in the direction sought with a large enough effect; inconclusive = small, poorly fitted or top-dose-only effect, or another doubt; inactive = no such curve, though single readings can be large; an effect the other way counts as inactive or inconclusive. Potency is read from the fitted curve at half-maximal effect.
SMILES,ELG1 genotoxic,FLuc counter,Rab9 prom act,NPC1 promoter act,SMN2 splice enh
CC(OC(=O)c1ccc2c(=O)n3c(nc2c1)CCC3)C(N)=O (configuration not stated),3%,5%,1%,-1%,13%
O=C(Nc1ccc(S(=O)(=O)N2CCOCC2)cc1)C1CCN(S(=O)(=O)c2ccccc2)CC1,-8%,3%,0%,-3%,.
CC(=O)c1ccc(N=Nc2ccc(N)cc2)cc1,?,1.5µM*,0.32µM*,0.4µM*,.
COc1ccc(C(=O)Nc2cc(OC)cc(OC)c2)cc1,?,4.8µM*,1.8µM*,2µM*,25µM*
Oc1cc2ccccc2nc1-c1ccccc1Cl,-5%,-14%,-3%,-3%,.
COc1cccc(C(=O)Nc2cccc3cccnc23)c1OC,9%,24µM*,1%,10%,.
C(=N\Nc1nc2ccccc2[nH]1)/c1ccncc1,?,?,?,?,-9%
N#Cc1nc(-c2ccccc2F)oc1NCCc1ccccc1,6%,27µM*,21%,21%,-4%
CCCn1c(/N=C/c2ccc3c(c2)OCO3)nc2ccccc21,-2%,4.8µM*,1%,11%,-32%
CCc1nnc(SCC(=O)Nc2ccc(F)cc2)o1,5%,3%,4%,0%,.
Cc1ccnc(NC(=O)/C=C/c2ccccc2[N+](=O)[O-])c1,2.6µM*,3.4µM*,0.56µM*,2µM*,2.8µM*
C=CCOc1c(CNc2ccc(C(=O)O)cc2)cccc1OCC,18%,21µM*,?,?,?
CC(C)C[C@@H](/C=C/S(C)(=O)=O)NC(=O)[C@H](CC(C)C)NC(=O)[C@H](CC(C)C)NC(=O)OCc1ccccc1,.,.,.,.,-111%
O=C(c1ccc(CSc2nc3ccncc3n2Cc2ccccc2F)cc1)N1CCCCCC1,.,24µM*,.,.,-18%
CC(OC(=O)c1ccc([N+](=O)[O-])o1)C(=O)Nc1nc(-c2ccc(F)c(F)c2)cs1 (configuration not stated),14%,24µM*,?,?,.
NC(=O)C[C@H](N)C(N)=O,.,.,.,.,-8%[9.22 µM]
O=C(CCS(=O)(=O)c1ccccc1)Nc1ccc2c(c1)OCO2,?,27µM*,?,?,.
Cc1ccc(-c2noc(Cn3cc(S(=O)(=O)N4CCCC4)ccc3=O)n2)cc1,11%,24µM*,1%,10%,.
CCOc1ccc(-c2ccc(SCC(=O)NC3CCCCC3)nn2)cc1,?,0.38µM*,1.6µM*,2µM*,.
Cc1c(Cl)cccc1NC(=O)NN1CCN(C)CC1,0%,1%,-4%,-1%,.
O=C(/C=C/c1cccc(Br)c1)c1ccc2c(c1)OCO2,?,11µM*,5%,-2%,.
CN(CC(=O)Nc1ccccc1Cl)C(=O)COC(=O)C1=COCCO1,-1%,-3%,12%,10%,.
Cc1ccc(S(=O)(=O)NCC2CCC(C(=O)NCCc3ccccc3)CC2)cc1 (configuration not stated),.,-5%,.,.,.
CC(C)c1ccc(-c2cc(C(=O)N3N=C(C(F)F)CC3(O)C(F)F)c3ccccc3n2)cc1 (configuration not stated),?,1.5µM*,?,?,?
Cc1csc(NC(=O)c2ccc(N3CCCC3=O)cc2)n1,0.65µM*,1.9µM*,0.32µM*,?,0.56µM*
SMILES,ELG1 genotoxic,FLuc counter,Rab9 prom act,NPC1 promoter act,SMN2 splice enh
CN1CCC(=NNC(=O)C(=O)Nc2ccccc2)CC1,14%,?,?,11%,5%
CCC1=C2CC[C@H]3C(=O)N(CC)C(=O)[C@H]3[C@H]2[C@@]2(Cc3ccccc3)C(=O)N(CC3CC3)C(=O)N2C1=O,.,.,.,.,1%
C=CCOc1ccc(/C=C/C(=O)OCC(=O)NCC(=O)Nc2c(C)cc(C)cc2C)cc1,-4%,-4%,20%,-4%,.
CC(C)CC(=O)Nc1ccc(-c2nnn(CC(=O)NCc3ccco3)n2)cc1,?,11µM*,?,?,?
Fc1ccccc1/C=N/n1cc(-c2ccccc2)[nH]c1=S,2%,?,4µM*,1.1µM*,.
COc1ccc(Cc2ccccc2C(=O)O)c2ccccc12,.,.,.,.,3%[9.22 µM]
CCOc1ccc2nc(NC(=O)Nc3cccs3)sc2c1,2.6µM*,0.76µM*,1.6µM*,?,2.8µM*
COc1ccc(-c2nnc(SCC(=O)Nc3cc(C)on3)o2)cc1,12%,-9%,27%,16%,20µM*
CCN(CC)c1ccc(/C=N/NC(=O)c2ccc3nc[nH]c3c2)c(O)c1,?,13µM*,-39%,-32%,.
CC(C)[C@@H](CC(=O)N[C@@H]1CCNC[C@H]1C(=O)N[C@H](CC(=O)N[C@@H](CCC(=O)O)CC(=O)O)Cc1ccccc1)NC(=O)C[C@H](Cc1c[nH]c2ccccc12)NC(=O)[C@@H]1CNCC[C@H]1N,.,.,.,.,7%
O=C(Nc1nnc(C2CC2)s1)C1COc2ccccc2O1 (configuration not stated),4.1µM*,11µM*,0.89µM*,2.8µM*,5.6µM*
CCOC(=O)N1CCN(C(=O)c2nc3ccccc3s2)CC1,?,19µM*,13%,16%,?
Cc1cc(C(F)(F)F)nc(-n2cc(-c3cccc(N)c3)nn2)n1,2%,1%,9%,8%,.
Nc1ccc2nc(SCc3ccccc3F)sc2c1,?,1.7µM*,?,26%,.
COc1ccccc1NC(=O)C1=C(C)Nc2c(C(=O)Nc3ccc(F)cc3)cnn2C1c1ccc(Cl)cc1 (configuration not stated),.,-11%,.,.,.
O=C(N/N=C/c1ccncc1)c1cccc(NC(=O)c2ccc(Cl)cc2)c1,2%,-7%,-3%,-2%,-18%
COC(=O)C1=C(C)NC(=O)/C1=C\c1cc(C)n(-c2cc(C)cc(C)c2)c1C,-4%,-13%,-1%,1%,-14%
O=C(NC1=NCCS1)c1ccc(N2CCCC2=O)cc1,8%,-8%,?,20%,?
C=CCn1c2ccccc2c(=O)c2cc(C#Cc3ccsc3)ccc21,10%,0.67µM*,21%,16%,.
OC1(c2ccc(Cl)cc2)CCN(Cc2nc(-c3cnccn3)no2)CC1,-3%,2%,12%,-3%,.
COc1cc(-c2nc(-c3ccc4c(c3)-c3ccccc3S4(=O)=O)c(-c3ccccc3)[nH]2)cc(OC)c1O,-12%,6.7µM*,1%,7%,13%
COc1ccc(C(=O)NNC(=O)CSc2nnc(-c3cccnc3)n2C)cc1,-1%,-12%,0%,0%,-1%
CC1(C)CC(=O)c2sc(NC(=O)c3ccco3)nc2C1,21µM*,6µM*,28%,?,?
Cc1nn(-c2ccccc2)c(OC(=O)c2ccccc2)c1S(=O)(=O)c1ccccc1,.,?,.,.,2%
Cc1csc(NC(=O)c2nc3nc(C)cc(C)n3n2)n1,?,21µM*,4µM*,3.5µM*,11µM*
SMILES,ELG1 genotoxic,FLuc counter,Rab9 prom act,NPC1 promoter act,SMN2 splice enh
Cc1ccccc1C(=O)Nc1nnc(-c2ccco2)s1,1.5µM*,1.5µM*,0.32µM*,0.56µM*,2µM*
Cc1nn2cc(-c3ccc(OC(C)C)cc3)nc2s1,.,1.3µM*,.,.,6%
O=S(=O)(Nc1nc2ccccc2nc1Nc1ccccc1Br)c1ccccc1,.,-6%,.,.,-9%
N#CC1(NC(=O)COC(=O)Cn2[nH]c(=O)c3ccccc3c2=O)CCCCC1,1%,-1%,2%,1%,.
COc1ccc(/C=C2\SC(=S)N(CC3CCCO3)C2=O)cc1 (configuration not stated),10%,11µM*,25%,6%,.
CC(NC(=O)c1ccc2c(c1)N(Cc1cccc(F)c1)C(=O)c1ccccc1S2)c1ccccc1 (configuration not stated),.,-1%,.,.,.
Cc1occc1C(=O)Nc1cccc(C(=O)NCc2ccccc2)c1,-4%,1%,-8%,-1%,-8%
O=C(N/N=C/c1ccc(F)cc1)c1cc(-c2ccco2)nc2ccccc12,1%,3µM*,-4%,-18%,6%
